Screening data from PubChem.
In the library only some 12% were active in any assay of this set; here they are far more common.
Shiga toxin inh – blocks Shiga toxin action in Vero cells; Vero cells, Shiga toxin protein synthesis inhibition reporter; inhibition, % at 38.7 µM; 290,000 tested, 9.2% active; AID 2315; in the data active = inhibition mostly above about 28%, no sharp cut-off; inactive = mostly below about 43%; also: 0% is about no effect
Cycloheximide cs – affects cycloheximide protein synthesis inhibition readout, counter-screen; cell reporter, cycloheximide protein synthesis inhibition counterscreen; max response, %; 300,000 tested, 12% active; in the data active = max response mostly above about 13%, no sharp cut-off; inactive = mostly below about 14%; also: read at 38.3 µM for the half of the compounds with a filed dose; 0% is about no effect
NS1 function inh – influenza NS1 inhibition; 270,000 tested, 0.4% active; Potency, µM (series often up to 46.1 µM), for inactives: at the top dose activity, positive = more growth; AID 2326; also: potency is read from the fitted curve at half-maximal effect; actives are rising curves; nearly all actives have a fitted effect of over 50% in size
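In this qHTS, NS1 from influenza A is expressed in budding yeast, where it slows growth. Cells are switched from glucose to 2% galactose medium (pH 6.0, -URA), treated with compound, and growth recovery is read at OD600.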
SARS PLP yeast – inhibitors of SARS-CoV papain-like protease in yeast. S. cerevisiae expressing SARS-CoV PLpro, growth rescue. 330,000 tested, 0.19% active. Potency, µM (doses to about 32.9 µM), for the others: at the top dose activity, positive = growth rescue, usual class: activators; also: potency is read from the fitted curve at half-maximal effect; 0% is about no effect; nearly all actives have a fitted effect of over 55% in size
* = called active by the depositor; ? = inconclusive; nt = no result given. Unless noted, calls follow the shape of the full dose curve.

SMILES	Shiga toxin inh	Cycloheximide cs	NS1 function inh	SARS PLP yeast
N#Cc1c(NC(=S)NC(=O)c2ccccc2)sc2c1CCN(CCc1ccccc1)C2	5	-1	?	3%
CCc1c(O)nc(SCC(=O)Nc2nc3ccccc3s2)n(-c2ccc(C)cc2)c1=O	93*	45*	?	6%
Cc1ccc2nc(C3CCCN(C(=S)Nc4cccc(C)c4C)C3)[nH]c2c1 (stereo not given)	19	2	15%	-3%
COc1ccc(NC(=O)C/C(C)=N/NC(=O)c2ccccn2)c(OC)c1	88*	38*	-16%	6%
O=C(CSc1nnc(NC(=O)c2ccccc2Cl)s1)Nc1ccc2c(c1)oc1ccccc12	54*	34*	-7%	12%
COc1ccc(-c2csc(-c3ccc(C(=O)O)cc3)n2)cc1	61*	27*	nt	1%
CCNC(=O)CCn1nc(-c2ccc(C)cc2)c2ccccc2c1=O	-2	-10	-3%	1%
O=C(Nc1ccccc1)c1nc[nH]c1C(=O)NCCNC(=O)c1[nH]cnc1C(=O)Nc1ccccc1	nt	nt	nt	9%
Cc1cc(NC(=O)C2CC=CCC2C(=O)O)ccc1NC(=O)c1ccccc1 (stereo not given)	25*	25	3%	24%
CCCCNC(=O)C1CCN(Cc2ccc(OCc3ccccc3)c(OC)c2)CC1	44*	42*	22%	3%
CCOc1ccc(C(F)(F)F)cc1NC(C)=O	-9	-5	-1%	-7%
CCc1ccc(C(=O)COC(=O)c2cccnc2Cl)cc1	95*	39*	-9%	-1%
CCOC(=O)c1ccc(NC(=O)NCc2ccc(OC)cc2)cc1	31	13	nt	1%
CS(=O)(=O)N1N=C(c2cccs2)CC1c1ccc(Cl)o1 (stereo not given)	66*	36*	nt	-2%
Cc1cc(Cl)ccc1NC(=S)NCCc1ccc(Cl)cc1	52	9.5*	-113%	-18%
CCCN(CCC)CC(O)Cn1cc(/C=C/C(=O)c2cccs2)c2ccccc21 (stereo not given)	-6	-1	5%	-8%
Cc1ccc(Nc2nc(-c3c(C)nc4ccccn34)cs2)cc1	-11	-1	-34%	-26%
O=C(Nc1nc(-c2ccc(Cl)s2)cs1)c1ccco1	81*	56*	nt	-3%
COc1ccc(CCN2CN(S(=O)(=O)c3ccc(OC)cc3)c3nc4ccccc4nc32)cc1	39*	27*	19%	23%
CCc1ccc(-c2nc(-c3ccncc3)no2)cc1	85*	42*	-45%	-10%
O=C(NCc1cccnc1)c1cc(-c2ccco2)on1	75*	44*	-25%	2%
Nc1nc2ccccc2n1/N=C/c1ccc([N+](=O)[O-])s1	14	6	-20%	-53%
COC(OC)c1ccnc(-c2ccc(OC(=O)c3cccs3)cc2)n1	61*	26*	nt	-3%
CCCCCC(=O)c1c(C)[nH]c(C(=O)OCC)c1C	104*	17*	-21%	-38%
CC(C)SCCCCOc1ccc2ccccc2c1	33	39*	?	3%
SMILES	Shiga toxin inh	Cycloheximide cs	NS1 function inh	SARS PLP yeast
Cc1cc(C)c(S(=O)(=O)N2CCCC2=O)c(C)c1N(C)S(C)(=O)=O	-5	-2	19%	2%
Cc1ccc(SCCC(=O)NCCSCc2ccco2)cc1	25	-2	-6%	-1%
COc1cc(OC)cc(C(=O)O/N=C(\N)c2cccc(C)c2)c1	44	13	-7%	0%
O=C(c1ccccc1)N1CCN(c2ncnc3c(-c4ccccc4)nsc23)CC1	-17	-1	-8%	-1%
O=S(=O)(c1cccs1)N1CN(Cc2cccs2)c2nc3ccccc3nc21	19	15	-35%	6%
CC(C)/C(=N/Nc1ccccc1[N+](=O)[O-])c1ccccc1	48*	27*	-9%	-1%
COc1ccc(SCC(CC(C)C)N2CCN(CCc3ccccc3)CCC2=O)cc1 (stereo not given)	57*	56*	nt	nt
CC(=O)c1ccc(OCc2cc(C(=O)N(C)Cc3ncc(C)[nH]3)no2)cc1	-6	3	-3%	?
CCN(C(=O)CSc1nc2cc(Cl)ccc2c(=O)n1Cc1ccco1)C1CCS(=O)(=O)C1 (stereo not given)	2	1	1%	-1%
COc1ccc(OC)c(Cc2nnc(CCC(=O)NC3CCCCC3)o2)c1	29*	25*	2%	-1%
COC(=O)C1=C(C)N(c2ccc(F)cc2)/C(=C/c2ccc(O)cc2)C1=O	-10	-6	nt	-4%
O=C(Nc1ccc(Cl)cc1)Nc1ccon1	29*	15*	-28%	-3%
COc1ccc(OC)c(-c2cc(C(=O)N/N=C(\C)c3cccnc3)c3ccccc3n2)c1	-8	1	-3%	-3%
